Source: PubChem (several laboratories)
Anthrax LF prot – blocks Bacillus anthracis lethal factor protease. multiplex microsphere protease cleavage assay, LF. P15917. inhibition, % at 10 µM. AID 588501. actives 0.12% (n = 360,000); note: plate controls were buffer without enzyme for full effect and enzyme alone for no effect
Target sequence (P15917 whole entry, looked up): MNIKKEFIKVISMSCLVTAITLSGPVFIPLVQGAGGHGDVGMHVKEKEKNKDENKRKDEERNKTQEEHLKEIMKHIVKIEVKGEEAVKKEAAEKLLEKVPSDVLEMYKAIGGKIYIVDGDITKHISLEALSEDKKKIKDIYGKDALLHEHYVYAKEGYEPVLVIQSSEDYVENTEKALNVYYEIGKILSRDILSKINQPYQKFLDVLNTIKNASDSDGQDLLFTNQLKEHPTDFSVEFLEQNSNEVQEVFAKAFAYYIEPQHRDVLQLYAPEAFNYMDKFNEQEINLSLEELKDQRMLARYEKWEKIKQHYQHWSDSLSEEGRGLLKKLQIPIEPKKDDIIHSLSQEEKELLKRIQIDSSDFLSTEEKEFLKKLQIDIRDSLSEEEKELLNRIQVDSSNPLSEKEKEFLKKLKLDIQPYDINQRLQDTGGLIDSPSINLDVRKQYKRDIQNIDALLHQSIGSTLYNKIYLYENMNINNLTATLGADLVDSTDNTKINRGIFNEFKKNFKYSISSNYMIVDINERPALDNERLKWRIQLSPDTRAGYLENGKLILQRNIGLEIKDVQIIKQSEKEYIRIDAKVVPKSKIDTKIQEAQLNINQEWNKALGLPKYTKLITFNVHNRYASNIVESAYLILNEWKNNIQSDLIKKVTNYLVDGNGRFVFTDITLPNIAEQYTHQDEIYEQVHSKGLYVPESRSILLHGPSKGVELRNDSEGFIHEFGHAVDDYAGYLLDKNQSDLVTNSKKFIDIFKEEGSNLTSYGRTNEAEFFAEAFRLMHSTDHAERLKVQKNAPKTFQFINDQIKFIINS
BoNT A protease – blocks Botulinum neurotoxin A light chain protease; actives 0.17% (n = 360,000); inhibition, % at 10 µM; multiplex microsphere protease substrate cleavage, flow cytometry; note: plate controls were buffer without enzyme for full effect and enzyme alone for no effect
BoNT F protease – BoNT F light chain protease inhibition; Multiplex microsphere protease cleavage assay, flow cytometry; inhibition, % at 10 µM; actives 0.22% (n = 360,000); in the data active = inhibition above about 35%, passing the limit was not always enough; inconclusive = no clear call, values can overlap the other calls; note: plate controls were buffer without enzyme for full effect and enzyme alone for no effect
MazEF act – activators of E. coli MazEF toxin-antitoxin RNase. P0AE70. FAM/BHQ RNA-DNA oligo cleavage fluorescence, 5 h. activation, % at 20 µM. actives 0.32% (n = 350,000); in the data active = activation above about 50%
Bead autofluor – counter-screen for toxin protease inhibitors: compound fluorescence | compound autofluorescence counterscreen, microsphere flow cytometry; stronger effect = higher value | actives 3.1% (n = 360,000) | AID 624483 | fluorescence intensity (no concentration beside the values); in the data active = fluorescence intensity above about 16000; inconclusive = no clear call, values can overlap the other calls
* marks the source's active call; other numbers are inactive results; ? = inconclusive; · = no result shown. An excerpt weighted towards active compounds, which were near 3.6% of everything screened. Cut-off read from the data, not from the text of the source, unless noted: active = inhibition above about 30%; inconclusive = no clear call, values can overlap the other calls; inactive = below that.

SMILES	Anthrax LF prot	BoNT A protease	BoNT F protease	MazEF act	Bead autofluor
Nc1nc(Cl)cc(N2CCC(c3cc(-c4ccc(Cl)cc4Cl)n[nH]3)CC2)n1	-2.6	-2.1	-6.0	-8.4	21717*
C=CCNc1nc(Cl)nc(Nc2cc(Cl)ccc2OC)n1	-12.8	0.9	13.1	57.8*	4088
CC1CCc2c(sc(NC(=O)c3ccccc3C(=O)O)c2C#N)C1 (stereo not given)	-1.4	-0.1	-6.8	1.8	1999
COc1ccc(C(CNC(=O)c2cc3ccccc3cc2OC)N2CCCC2)cc1 (stereo not given)	0.6	?	0.5	-2.7	27989*
O=C(CSc1nnc(-c2ccccc2Cl)o1)Nc1ccc2c(c1)OCCO2	-4.1	1.2	0.2	-8.1	19436*
CCOc1cc(C(=O)Nc2cccc3ncccc23)cc(OCC)c1OCC	-1.2	1.0	-1.8	9.5	20303*
CCc1cccc(CC)c1NC(=O)COC(=O)/C(C#N)=C/c1ccc(OC)cc1	-0.4	0.7	-2.0	124.2*	2139
O=C(CCCn1cncn1)N1CCCC(N2CCN(c3ccc(F)cc3)CC2)C1 (stereo not given)	-2.1	-0.3	0.9	1.0	6151
COc1ccc(S(=O)(=O)N2CCC(C(=O)NCC3CCCO3)CC2)cc1 (stereo not given)	-0.1	6.0	5.3	-5.5	20959*
Cc1ccc(Cl)c(OCCCCN(C)Cc2ccccc2)c1	-2.9	?	-3.1	-7.9	22668*
COc1ccc(C(=O)C[n+]2cc(-c3ccc(OC)cc3)n3c2CCCC3)cc1	-2.2	0.9	3.3	29.2	3984
Cc1noc(NS(=O)(=O)c2ccc(NC(=O)CSc3nc4c(cc3C#N)CCCCC4)cc2)c1C	-1.9	-2.9	-7.3	6.7	24886*
O=C(COC(=O)Cc1ccsc1)Nc1cccc(F)c1	-6.3	-3.6	-3.1	3.3	6434
COc1ccc(C2C(C#N)=C(N)N(N(C)C)C3=C2C(=O)CCC3)cc1 (stereo not given)	-1.5	4.3	56.8*	1.3	3857
N#C/C(=C\c1ccc[nH]1)S(=O)(=O)c1ccccc1	-2.5	-1.9	-5.0	-4.8	16572*
Nc1nc(Cn2nnc(-c3ccccc3F)n2)nc(N2CCOCC2)n1	2.1	-0.3	-8.4	2.2	4445
COc1cc(NC(=O)c2cc3nc(C4CC4)cc(C(F)(F)F)n3n2)c(OC)cc1Cl	-2.6	-3.5	-2.9	-1.3	24788*
CCN(C(=O)c1ccnc(C(C)(C)C)c1)c1ccccc1	-3.2	5.5	6.0	4.9	21211*
O=C(Nc1cnn(Cc2ccc(Cl)cc2)c1)c1cnccn1	-6.4	4.4	4.4	4.7	19189*
COC(=O)c1c(NC(=O)C2CCC2)sc(C(=O)N(C)C)c1C	0.9	?	-6.2	1.7	17349*
CCOC(=O)COc1cc(-n2c(=S)[nH]c3cc(OC)c(OC)cc3c2=O)c(Cl)cc1Cl	-1.4	-0.8	-3.8	13.6	2687
CCOc1ccc(OCC)c(NC(=O)CCn2c(=O)oc3ccccc32)c1	1.1	?	0.3	-3.2	19376*
O=C(NC(Cc1c[nH]c2ccccc12)C(=O)O)c1ccc(Br)cc1 (stereo not given)	-1.8	0.0	-7.0	-1.9	2115
O=C(CSc1ncnc2nc[nH]c12)c1ccc2ccccc2c1	-2.8	-0.2	-3.7	0.0	2541
O=C(CSc1nnc2c(n1)[nH]c1ccc(F)cc12)NCc1ccc(F)cc1	1.1	0.8	8.4	10.4	5893
SMILES	Anthrax LF prot	BoNT A protease	BoNT F protease	MazEF act	Bead autofluor
COC(=O)N/N=C/c1cc(C)n(-c2ccc(F)cc2)c1C	-4.4	0.6	2.3	11.5	4668
O=C(CSCc1ccccc1)Nc1ccc2c(c1)OCO2	-8.7	-0.9	?	4.3	4154
COC(=O)C1=C(NC(=O)c2ccccc2C)CCS1	-3.2	-0.9	-3.3	3.7	3476
COCCNc1oc(Cc2cccc3ccccc23)nc1C#N	0.3	-1.5	?	9.3	4006
COc1ccc(C(=O)NCCCn2ccnc2)cc1	-5.1	0.2	?	0.0	4110
COc1ccc(C(CNC(=O)C(C)Sc2ccccc2)N2CCOCC2)cc1 (stereo not given)	-1.1	2.9	0.5	5.7	?
CC(C)(C)c1ccc(NC(=O)c2cc(C3CCCN(C(=O)CCc4ccccc4)C3)on2)cc1 (stereo not given)	-3.9	0.1	-6.0	·	2786
NC(N)=NN=C1c2ccccc2-c2ccccc21	49.4*	2.5	81.8*	-1.5	8153
Cc1cccn2c(=O)c3c(nc12)N1CCc2ccccc2C1C1(C3)C(=O)NC(=O)N(C)C1=O (stereo not given)	-3.2	0.6	-0.5	1.9	19729*
CCn1c(=O)c(C(=O)CN2CCCc3ccccc32)c(N)n(Cc2ccccc2)c1=O	12.3	?	2.0	9.1	32189*
Cn1c(=O)c2c(nc(SCCN3CCOCC3)n2Cc2ccccc2Cl)n(C)c1=O	-5.4	0.2	-1.8	-0.3	5471
S=C1SCN(CCc2ccccc2)CN1CCc1ccccc1	-0.8	0.6	-7.9	-5.2	2783
Cc1nnc(SCC(=O)N2CCOCC2)n1C	-3.3	0.3	-3.3	0.8	2957
COc1cc(OC)cc(C(=O)N2CCN(C3CCCCC3)CC2)c1	-3.4	-0.6	4.9	2.4	3788
Cc1ccc(S(=O)(=O)CC(=O)N2CCOCC2)cc1	2.0	0.4	4.3	16.0	4513
Cn1ccnc1SCc1cc(=O)[nH]c2ccccc12	-2.1	0.2	-5.0	0.7	11368
O=C1N=C(N2CCCC2)S/C1=C\C=C\c1ccccc1	2.9	4.5	40.8*	-7.8	4230
CNC(=S)NNC(=O)c1cccn(Cc2ccc(Cl)c(Cl)c2)c1=O	0.0	0.6	-2.0	6.2	22977*
CCCCn1c(N)c(N(CCC(C)C)C(=O)C2CC(=O)N(CCc3ccc(OC)c(OC)c3)C2)c(=O)[nH]c1=O (stereo not given)	-3.2	6.7	9.9	-2.5	3354
COc1ccccc1N1CCN(C2CCCN(C(=O)CCc3c(C)noc3C)C2)CC1 (stereo not given)	-1.0	0.2	2.7	3.8	4307
Clc1cccc(/C(Cc2nc3ccccc3[nH]2)=N\Nc2ccccc2)c1	-2.3	-1.3	-12.4	60.7*	1985
Cc1nn(Cc2c(F)c(F)c(F)c(F)c2F)c(C)c1NC(=O)c1c([N+](=O)[O-])c(C)nn1C	-3.4	-1.2	-13.1	0.7	8510
Cn1c(C2CC(=O)N(Cc3ccccc3)C2)nc2ccccc21 (stereo not given)	-8.9	-0.9	-7.2	0.5	6439
CSc1ncccc1C(=O)OCC(=O)NCc1ccc2c(c1)OCO2	0.3	0.2	0.2	4.6	2125
CCN(CC)C(=O)CSc1nnc(-c2ccccc2)n1N	-3.3	-1.3	-4.0	8.6	21307*
Cc1ccc(N2CC(C(=O)NCCN3CCOCC3)CC2=O)cc1C (stereo not given)	-6.3	4.1	15.3	2.6	4407
Cc1ccccc1Cn1cccc1/C=C1/C(=N)N2C=CSC2=NC1=O	-0.2	0.9	-16.5	163.6*	3446
CC1CCc2[nH]nc(C(=O)O)c2C1 (stereo not given)	-8.3	1.7	2.6	-10.8	20725*
Cc1ccc(NC(=O)CN(Cc2ccccc2)S(C)(=O)=O)cc1C	0.6	0.3	-0.8	-2.2	20638*
Cc1ccc2c(c1)N(CCC(=O)N1CCC3(CC1)OCCO3)C(=O)CO2	-1.0	-0.3	0.4	-1.4	22602*
